Data from PubChem BioAssay AID1159580 (chemical genetic matrix, 2015).
Several values for one entry are separate records, joined by “and”; a condition that tells them apart may be missing. Equal values may be shown once. In all, about 5,500 compounds went through this assay and about 2,000 (36%) were called active. Roughly 18% stayed inconclusive and do not appear here. No stated cut-off is given here; in the data, active means normalized growth mostly below about 0.91 (no sharp cut-off); inconclusive means no clear call, values can overlap the other calls; inactive means mostly above about 0.92. This is one part of the list.

Assay: chemical genetic growth profiling, strain panel (AID 1159580);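 further: tested at 20 µM; growth read once vehicle control cultures reached saturation at 30 °C; 1 = growth at the plate median or of vehicle wells; lower values mean less growth of the strain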
Details: S. cerevisiae deletion strains, growth OD

Measured: normalized growth

COC(=O)C[C@H]1C(C)(C)C2(O)OC34CC2C(=O)[C@]1(C)C3CC[C@]1(C)C4=CC(=O)O[C@H]1c1ccoc1 (some centres not stated)
inactive: locus YAL013W, strain DEP1, hits give low values 1.01 | locus YAL021C, strain ccr4, hits give low values 0.99 | locus YAL026C, strain drs2, hits give low values 0.998 | locus YAL030W, strain snc1, hits give low values 0.99 | locus YBL061C, strain skt5, hits give low values 0.999 | locus YBR009C, strain hhf1, hits give low values 1.01 | locus YBR021W, strain FUR4, hits give low values 0.976 | locus YBR023C, strain chs3, hits give low values 0.99 | locus YBR171W, strain sec66, hits give low values 0.973 | locus YBR229C, strain ROT2, hits give low values 1.01 | locus YBR231C, strain swc5, hits give low values 0.986 | locus YBR279W, strain paf1, hits give low values 0.998 | locus YCL011C, strain gbp2, hits give low values 0.978 | locus YCL016C, strain dcc1, hits give low values 1 | locus YCL029C, strain bik1, hits give low values 1.01 | locus YCL061C, strain MRC1, hits give low values 1.02 | locus YCL069W, strain vba3, hits give low values 0.977 | locus YCR088W, strain abp1, hits give low values 0.978 | locus YDL005C, strain med2, hits give low values 0.991 | locus YDL035C, strain GPR1, hits give low values 1 | locus YDL040C, strain nat1, hits give low values 0.973 | locus YDL074C, strain BRE1, hits give low values 1.01 | locus YDL101C, strain DUN1, hits give low values 1 | locus YDL134C, strain PPH21, hits give low values 1.01 | locus YDL185W, strain tfp1, hits give low values 1.01 | locus YDL192W, strain arf1, hits give low values 1.01 | locus YDR001C, strain nth1, hits give low values 0.991 | locus YDR069C, strain doa4, hits give low values 0.988 | locus YDR101C, strain arx1, hits give low values 1.01 | locus YDR137W, strain rgp1, hits give low values 1.03 | locus YDR150W, strain NUM1, hits give low values 0.993 | locus YDR159W, strain sac3, hits give low values 0.973 | locus YDR162C, strain NBP2, hits give low values 1.02 | locus YDR195W, strain ref2 0.963 | locus YDR297W, strain sur2, hits give low values 0.994 | locus YDR318W, strain mcm21, hits give low values 1 | locus YDR334W, strain swr1, hits give low values 0.975 | locus YDR335W, strain msn5, hits give low values 0.983 | locus YDR388W, hits give low values 1 | locus YDR392W, strain spt3, hits give low values 0.952 | locus YDR502C, strain sam2, hits give low values 0.994 | locus YEL003W, strain gim4, hits give low values 0.992 | locus YEL037C, strain rad23, hits give low values 0.98 | locus YEL061C, strain CIN8 (second series), hits give low values 0.972 | locus YER015W, strain faa2, hits give low values 0.996 | locus YER016W, strain bim1, hits give low values 0.984 | locus YER110C, hits give low values 1.02 | locus YER111C, strain swi4, hits give low values 0.985 | locus YER155C, strain BEM2 (second series), hits give low values 0.993 | locus YER155C, strain BEM2, hits give low values 0.992 | locus YER167W, strain BCK2, hits give low values 0.996 | locus YFR010W, strain ubp6, hits give low values 0.974 | locus YGL078C, strain dbp3, hits give low values 1.02 | locus YGL086W, strain mad1, hits give low values 0.99 | locus YGL167C, strain pmr1, hits give low values 1 | locus YGL173C, strain kem1, hits give low values 0.988 | locus YGL227W, strain vid30, hits give low values 0.983 | locus YGL240W, strain doc1, hits give low values 0.971 | locus YGL248W, strain PDE1, hits give low values 1.01 | locus YGL253W, strain hxk2, hits give low values 0.968 | locus YGR135W, strain pre9, hits give low values 1.01 | locus YGR252W, strain gcn5, hits give low values 1.05 | locus YHR013C, strain ard1, hits give low values 0.988 | locus YHR027C, strain rpn1, hits give low values 0.99 | locus YHR030C, strain SLT2, hits give low values 1 and 0.968 | locus YHR079C, strain IRE1 (second series), hits give low values 1.01 | locus YHR079C, strain IRE1, hits give low values 0.972 | locus YHR094C, strain hxt1, hits give low values 1.02 | locus YHR129C, strain ARP1, hits give low values 1 | locus YHR142W, strain chs7, hits give low values 0.975 | locus YHR200W, strain rpn10, hits give low values 1 | locus YIL066C, strain RNR3, hits give low values 1.01 | locus YIL073C, strain SPO22, hits give low values 1.01 | locus YIL125W, strain kgd1, hits give low values 1.01 | locus YIR030C, strain dcg1, hits give low values 1.01 | locus YJL092W, strain hpr5, hits give low values 0.98 | locus YJL095W, strain BCK1 (second series), hits give low values 0.988 | locus YJL095W, strain BCK1, hits give low values 0.982 and 0.98 | locus YJL115W, strain asf1, hits give low values 0.984 | locus YJL129C, strain trk1, hits give low values 1 | locus YJL134W, strain LCB3, hits give low values 1 | locus YJL154C, strain vps35, hits give low values 0.989 | locus YJL164C, strain tpk1, hits give low values 1 | locus YJL166W, strain qcr8, hits give low values 0.986 | locus YJL168C, strain set2, hits give low values 0.996 | locus YJL187C, strain SWE1 (second series), hits give low values 1.01 | locus YJL187C, strain SWE1, hits give low values 1.01
